Screening data: PubChem BioAssay, National Center for Advancing Translational Sciences (NCATS)
BLM inh-1 = inhibitors of human Bloom syndrome helicase BLM. 0.2% of 350,000 active. P54132. recombinant BLM DNA unwinding, fluorescence dequenching. Potency, µM (top dose mostly 56.1 µM), for the others: at the top dose activity change, negative = inhibition, most hits filed as inhibitors;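 further: plate controls were vehicle for no effect and no enzyme for full effect; nearly all actives have a fitted effect of over 35% in size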
TDP1 inh = blocks human tyrosyl-DNA phosphodiesterase 1 | Q9NUW8 | recombinant TDP1, AlphaScreen DNA substrate cleavage | Potency, µM (top dose mostly 130 µM), for inactives: at the top dose activity change, negative = inhibition, usual class: inhibitors | 0.28% of 350,000 active; further: nearly all actives have a fitted effect of over 40% in size
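Steps: enzyme plus compound, 15 min RT; add biotin/phosphotyrosine-FITC oligonucleotide (15 nM final), react 5 min; add donor/acceptor beads (10 ug/ml final), 10 min; read AlphaScreen. Tdp1 at 1 nM final.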
APE1 inh-1 = blocks human APE1 abasic DNA cleavage | P27695 | recombinant APE1, TAMRA/BHQ-2 abasic DNA cleavage fluorescence | Potency, µM (highest dose often 65.8 µM), for the others: at the top dose activity change, negative = inhibition, hits mostly inhibitors | 0.35% of 350,000 active | AID 2517;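 further: plate controls were vehicle for no effect and reference inhibitor for full effect; nearly all actives have a fitted effect of over 55% in size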
Target sequence (P27695 whole entry, looked up): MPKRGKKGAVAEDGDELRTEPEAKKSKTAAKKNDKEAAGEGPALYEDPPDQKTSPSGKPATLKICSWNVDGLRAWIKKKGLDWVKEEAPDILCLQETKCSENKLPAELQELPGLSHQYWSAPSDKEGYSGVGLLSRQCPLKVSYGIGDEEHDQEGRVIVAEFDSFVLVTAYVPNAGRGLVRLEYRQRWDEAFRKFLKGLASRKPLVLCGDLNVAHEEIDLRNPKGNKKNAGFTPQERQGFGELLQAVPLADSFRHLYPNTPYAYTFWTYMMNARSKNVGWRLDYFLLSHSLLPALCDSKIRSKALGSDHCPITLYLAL
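Kinetic fluorescence read (525 ex/598 em nm, three reads 60 s apart) of AP-site incision; signal = third minus first read. Enzyme 0.75 nM, dual-labelled THF duplex 50 nM, compound preincubation 15 min RT.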
RECQ1 inh-1 = blocks DNA unwinding by human RECQ1; P46063; 0.54% of 240,000 active; Potency, µM (doses to about 57.3 µM), for the others: at the highest dose activity, negative = inhibition, usual class: inhibitors; RECQ1 DNA unwinding, red fluorescence kinetic read;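 further: plate controls were vehicle for no effect and no enzyme for full effect; nearly all actives have a fitted effect of over 30% in size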
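50 nM RECQ1T1 preincubated 15 min with compound in Tris pH 8.0 buffer with MgCl2, DTT, Tween-20 and 2.5 ug/ml poly(dI-dC); started with 200 nM TAMRA/BHQ-2 forked duplex and 2 mM ATP. Unwinding read as fluorescence (525/598 nm), two reads 2 h apart.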
KDM4E inh = inhibitors of human JMJD2E histone demethylase; Potency, µM (top dose mostly 57.1 µM), without a hit: top-dose activity change, negative = inhibition, usual class: inhibitors; B2RXH2; 1.6% of 230,000 active; JMJD2E catalytic domain, FDH-coupled NADH fluorescence (FDH is formaldehyde dehydrogenase);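 further: 0% = wells with enzyme and -100% = buffer wells without enzyme; nearly all actives have a fitted effect of over 50% in size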
Target sequence (B2RXH2 1-337 limits assumed): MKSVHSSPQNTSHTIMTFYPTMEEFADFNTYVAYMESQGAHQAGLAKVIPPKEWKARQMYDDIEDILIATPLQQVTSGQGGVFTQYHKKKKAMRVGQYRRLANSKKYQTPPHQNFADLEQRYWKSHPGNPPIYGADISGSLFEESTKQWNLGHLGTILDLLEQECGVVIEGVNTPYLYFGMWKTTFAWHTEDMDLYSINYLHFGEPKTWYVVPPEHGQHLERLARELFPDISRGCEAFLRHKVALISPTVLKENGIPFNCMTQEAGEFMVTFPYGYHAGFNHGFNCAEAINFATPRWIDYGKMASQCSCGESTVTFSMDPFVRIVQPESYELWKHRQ
GCN5L2 inh = GCN5L2 (KAT2A) acetyltransferase inhibition | Q92830 | GCN5L2 HAT assay, ThioGlo1 CoA-SH fluorescence | Potency, µM (titrated, usually from 58.9 µM), for inactives: top-dose activity change, negative = inhibition, actives largely listed as inhibitors | 0.21% of 390,000 active
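Enzyme at 20nM final was mixed with library compounds for 15 min at room temperature. Peptide H3(1-25) at 75uM, acetyl-CoA at 70uM and ThioGlo1 at 50uM were then added. Plates were read immediately and after 20 min (Ex340nm/Em540nm).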
DNA dye displace = DNA dye displacement counter-screen activity; DNA fluorescent dye displacement counterscreen, fluorescence; 7% of 480 active; Potency, µM (titrated, usually from 28.5 µM), for inactives: at the top dose activity change, negative = inhibition, usual class: inhibitors; AID 2564; shares compounds with APE1 inh-1;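 further: loss of thiazole orange fluorescence as the dye is displaced from duplex DNA; 0% = ThO with dsDNA and no compound and -100% = ThO without dsDNA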
Endo IV inh = blocks E. coli endonuclease IV DNA cleavage. AID 2565. Potency, µM (titrated, usually from 27.1 µM), for inactives: top-dose activity change, negative = inhibition, hits mostly inhibitors. shares compounds with APE1 inh-1. E. coli Endo IV, fluorogenic AP-site DNA cleavage. 4% of 560 active;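 further: plate controls were uninhibited enzyme wells for no effect and no enzyme buffer wells for full effect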
APE1 inh-2 = confirmation of inhibitors of human APE1 endonuclease | Potency, µM (doses to about 57.1 µM), without a hit: at the top dose activity change, negative = inhibition, actives largely listed as inhibitors | shares compounds with APE1 inh-1 | 44% of 750 active | purified APE1, fluorogenic abasic-site DNA cleavage; further: nearly all actives have a fitted effect of over 30% in size
APE1 FP = displaces DNA from human APE1 in FP assay | Potency, µM (series often up to 28.5 µM), without a hit: top-dose activity, negative = inhibition, actives largely listed as inhibitors | APE1 binding to TAMRA-labelled double-stranded DNA, fluorescence polarization displacement | AID 2573 | shares compounds with APE1 inh-1 | 7% of 480 active
BLM inh-2 = confirmation of inhibitors of human Bloom syndrome helicase BLM; shares compounds with BLM inh-1; BLM DNA unwinding, fluorescence quenching, biochemical; Potency, µM, for the others: max response, negative = inhibition, most hits filed as inhibitors; 40% of 220 active; AID 2585;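 further: strand separation dequenches TAMRA so unwinding raises red fluorescence; series mostly up to about 69 µM; nearly all actives have a fitted effect of over 45% in size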
RECQ1 inh conf = confirmation of human RECQ1 helicase inhibitors. 28% of 610 active. AID 2708. Potency, µM (titrated, usually from 229 µM), for the others: top-dose activity change, negative = inhibition, hits mostly inhibitors. RECQ1 helicase DNA unwinding, fluorescence. shares compounds with RECQ1 inh-1; further: nearly all actives have a fitted effect of over 45% in size
ADP FP counter = ADP displacement flagged in RECQ1 inhibitor counter-screen | ADP fluorescence polarization displacement counterscreen | 27% of 530 active | AID 2711 | Potency, µM (series often up to 228 µM), for the others: at the top dose activity change, negative = inhibition, actives largely listed as inhibitors | shares compounds with RECQ1 inh-1; further: nearly all actives have a fitted effect of over 45% in size
RECQ1 inh-2 = RECQ1 helicase inhibition confirmed, round 2. shares compounds with RECQ1 inh-1. recombinant RECQ1 DNA unwinding, red fluorescence. Potency, µM (doses to about 119 µM), inactives show at the highest dose activity, negative = inhibition, hits mostly inhibitors. 15% of 1,100 active; further: nearly all actives have a fitted effect of over 50% in size
Active calls of the source: *; i = inactive; ? = inconclusive; · = no result shown; [ ] = dose if it differs, or a comment. The entries come from a sample that favours hits as a whole. Unless noted, the call rests on the fitted dose curve; in most records, active means well fitted curve in the direction sought with a large enough effect; inconclusive means small, poorly fitted or top-dose-only effect, or another doubt; inactive means no such curve, though single readings can be large; an effect the other way counts as inactive or inconclusive. Unless noted, on the % scale 0 is the no-effect control and ±100 the full control effect; potency means the concentration at half of the fitted maximal effect.

SMILES	BLM inh-1	TDP1 inh	APE1 inh-1	RECQ1 inh-1	KDM4E inh	GCN5L2 inh	DNA dye displace	Endo IV inh	APE1 inh-2	APE1 FP	others
COC(=O)c1ccc(OCCOc2ccccc2)cc1	-3.1%	0.0%	-0.8%	-5.9%	1.3%	-8.0%	·	·	·	·
CC1(CC(=O)N/N=C/c2cc([N+](=O)[O-])c(O)cc2O)OCCO1	-9.6%	?	14.1µM*	-26.8%	15.8µM*	-6.3%	?	-3.6%	12.6µM*	?
Cc1nnc(NC(=O)CCSCCC(=O)Nc2nnc(C)s2)s1	-27.2%	31.6µM*	?	?	-10.4%	-0.4%	·	·	39.8µM*	·	RECQ1 inh-2=15.8µM*
O=C(Nc1ccccc1)N1CCCC2CCCCC21 (stereo unspecified)	-4.5%	8.2%	-1.5%	-12.9%	-6.8%	?	·	·	·	·
COc1c(O)cc2c(=O)oc3c(OC)c(O)cc4c(=O)oc1c2c34	14.1µM*	·	1.26µM*	3.16µM*	7.08µM*	·	6.31µM*	107.6%	0.447µM*	17.1%	RECQ1 inh-2=0.794µM*
CC(=O)[C@]1(O)Cc2c(O)c3c(c(O)c2[C@@H](O[C@H]2C[C@H](N)[C@H](O)[C@H](C)O2)C1)C(=O)c1ccccc1C3=O	-56.3%	10.2%[56.1 µM]	20µM*	28.2µM*	?	?	i	i	15.8µM*	2.82µM*	BLM inh-2=-71.9%;RECQ1 inh conf=35.5µM*;ADP FP counter=0.562µM*
CC(NC(=O)/C(=C/c1ccc2c(c1)OCO2)NC(=O)c1cccc([N+](=O)[O-])c1)C(=O)O (stereo unspecified)	-3.7%	7.5%	15.5%	-5.5%	?	-6.9%	·	·	·	·	RECQ1 inh conf=14.0%;ADP FP counter=-14.8%
CCC1(CC)NC(=O)N(CC(=O)Nc2sc3c(c2C(N)=O)CCC3)C1=O	-19.3%	·	17.8µM*	22.4µM*	?	-25.5%	-12.0%	?	?	?	RECQ1 inh conf=44.7µM*;ADP FP counter=?;RECQ1 inh-2=?
Cc1nc2ccc3nc(NC(=O)c4ccc5c(c4)OCCO5)sc3c2s1	-9.3%	89.1µM*	-2.7%	-3.1%	?	1.0%	·	·	?	·	BLM inh-2=?
NC(=S)c1ccc[n+]([C@@H]2O[C@@H](COP(=O)([O-])OP(=O)(O)OC[C@H]3O[C@@H](n4cnc5c(N)ncnc54)[C@H](OP(=O)(O)O)[C@@H]3O)C(O)C2O)c1 (stereo partly specified)	·	·	·	·	·	-21.2%	·	·	·	·
COCCN1C=C(C(=O)OC)C(c2ccc3c(c2)OCO3)C(C(=O)OC)=C1	-6.7%	-2.1%	2.5%	i	?	-1.0%	·	·	·	·
CCCN1CNc2c(c(=O)[nH]c(=S)n2CCc2cc(OC)cc(OC)c2)C1	·	-8.4%	·	·	·	·	·	·	·	·
O=C(COc1ccc2ccccc2c1)Nc1cccc(C(=O)Nc2ccccc2C(=O)O)c1	-3.1%	5.8%	?	?	0.7%	-12.2%	·	·	·	·	RECQ1 inh-2=?
CC(C)NC[C@@H](O)COc1cccc2ccccc12	25.9%	15.1%[56.1 µM]	11.7%	2.3%	-4.2%	-2.4%	·	-4.9%[57.1 µM]	-15.1%	·
Cc1c(C(=O)OCC2CCCO2)[nH]c2c1C(=O)CC(c1ccco1)C2 (stereo unspecified)	14.1µM*	?	7.08µM*	25.1µM*	?	?	-4.1%	?	4.47µM*	?	BLM inh-2=18.2µM*
Cc1cccc(C(=O)N=c2c(C#N)cc3c(=O)n4cccc(C)c4nc3n2Cc2ccco2)c1	-27.0%	15.8µM*	?	?	?	1.4%	·	·	-33.0%	·	RECQ1 inh-2=-20.1%
CCCN1C(=O)C(Cc2nc3ccccc3c(=O)n2CC)c2cc(Br)ccc21 (stereo unspecified)	-3.4%	9.3%	·	·	·	-1.8%	·	·	·	·
Oc1ccc(-c2cn3c(n2)SCC3)cc1O	15.8µM*	·	1.58µM*	2.51µM*	12.6µM*	-5.0%[0.501 µM]	3.0%	94.6%	12.6µM*	-4.9%	BLM inh-2=?;RECQ1 inh-2=7.08µM*
COc1ccc(S(=O)(=O)/N=C2\C=C(Nc3ccc(O)cc3)C(=O)c3ccccc32)cc1	?	10.2%	-6.4%	·	·	-12.6%	·	·	·	·
Nc1cc2nc[nH]c2cc1N	?	79.4µM*	-6.6%	1.78µM*	?	-7.3%	·	·	?	·	RECQ1 inh conf=8.1%[114 µM];ADP FP counter=?
COC(=O)c1cc(=O)c(O)c2c(O)c(O)ccc2c1	?	·	1.26µM*	8.91µM*	8.91µM*	-22.0%	·	-17.1%[57.1 µM]	7.08µM*	·	BLM inh-2=?
CCCc1nc2ccccc2c(C(=O)OCC(=O)Nc2c(C)n(C)n(-c3ccccc3)c2=O)c1CC	1.4%	5.3%	2.1%	-10.6%	6.5%	21.0%	·	·	·	·	RECQ1 inh conf=11.8%;ADP FP counter=14.1%
Cc1c(Cl)cccc1N=Cc1ccc([N+](=O)[O-])s1	-9.2%	2.0%	?	?	22.4µM*	2.8%	?	3.0%	-8.1%[24.4 µM]	9.9%	RECQ1 inh-2=?
O=C(Cn1c(=O)n(Cc2ccco2)c(=O)c2c3c(sc21)CCCCC3)Nc1ccccc1	20µM*	·	11.2µM*	12.6µM*	?	-21.8%	?	-4.8%	?	-1.4%	BLM inh-2=?
COc1ccc(/C=C2\Oc3cc(OCC(N)=O)ccc3C2=O)cc1OC	-4.3%	·	-3.9%	·	·	-10.4%	·	·	·	·
